Values joined by “and” are separate entries in the source; they are usually repeats but may differ in a detail not shown here. Identical values can stand only once. This is part of a sample that, as a whole, favours compounds with a hit. Of some 79,000 tested, about 15% had one in any assay. The source holds several records for some structures; these can differ, active in one and inactive in another. Active and inactive are the calls of the source. Rule as the data show it: active = growth inhibition above about 70%; inactive = the rest.
Legend:
[1] = NCI Yeast Anticancer Drug Screen. Data for the rad52 strain (AID 147);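 also: 0% = growth of vehicle-treated control cultures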; details: S. cerevisiae rad52 mutant growth inhibition, stronger effect = higher value
In short: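 Genetically altered yeast (DNA damage repair defect) treated with compound; inhibition calculated relative to vehicle.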

[2] = NCI Yeast Anticancer Drug Screen. Data for the wt1 strain (AID 149);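 also: 0% = growth of vehicle-treated wt1 cultures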; details: S. cerevisiae wt1 strain (SPY 50644) growth inhibition, stronger effect = higher value
In short: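 Compounds are added to wt1 yeast cultures. Growth is then measured. Inhibition is expressed relative to vehicle-treated controls.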

[3] = NCI Yeast Anticancer Drug Screen. Data for the rad50EPP+ strain (AID 151);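 also: 0% = growth of vehicle-treated control cultures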; details: S. cerevisiae rad50 mutant strain, stronger effect = higher value
In short: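 Strain rad50EPP+; compound exposure; % growth inhibition vs vehicle.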

[4] = NCI Yeast Anticancer Drug Screen. Data for the mgt1 strain (AID 153); details: S. cerevisiae mgt1 mutant growth inhibition, stronger effect = higher value
In short: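 Read-out: yeast growth inhibition vs vehicle control. Strain mgt1, drawn from a panel altered in DNA damage repair or cell cycle control.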

[5] = NCI Yeast Anticancer Drug Screen. Data for the rad50 strain (AID 155);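 also: 0% = growth of vehicle-only cultures of the same strain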; details: S. cerevisiae rad50 strain growth inhibition, stronger effect = higher value
In short: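 Inhibition values express reduced yeast growth in compound-treated cultures relative to vehicle-treated controls.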

[6] = NCI Yeast Anticancer Drug Screen. Data for the mec2-1 strain (AID 157); details: S. cerevisiae mec2-1 strain, stronger effect = higher value
In short: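 Cells of the genetically defined mec2-1 yeast strain are incubated with test compound. Inhibition of growth is calculated against vehicle-treated controls.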

[7] = NCI Yeast Anticancer Drug Screen. Data for the rad14 strain (AID 159);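 also: 0% = growth of vehicle-treated control cultures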; details: S. cerevisiae rad14 strain growth inhibition, stronger effect = higher value
In short: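 A mutant yeast strain defective in DNA damage repair is treated with compound; inhibition of its growth is scored against untreated, vehicle-exposed cultures.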

[8] = NCI Yeast Anticancer Drug Screen. Data for the sgs1 mgt1 strain (AID 161);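 also: 0% = growth of cultures given vehicle only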; details: S. cerevisiae sgs1 mgt1 strain, stronger effect = higher value
In short: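 Genetically altered yeast, compound exposure, growth inhibition relative to vehicle.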

[9] = NCI Yeast Anticancer Drug Screen. Data for the CLN2oe strain (AID 163);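 also: 0% = growth of vehicle-only control cultures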; details: S. cerevisiae CLN2oe strain, stronger effect = higher value
In short: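 Strain altered in cell-cycle control, incubated with compound; growth compared to solvent-treated controls.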

[10] = NCI Yeast Anticancer Drug Screen. Data for the cln2 rad14 strain (AID 165);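 also: 0% = growth equal to vehicle treated cultures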; details: S. cerevisiae cln2 rad14 strain, stronger effect = higher value
In short: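 The screen exposed genetically defined yeast (cln2 rad14) to test compounds and scored growth inhibition relative to vehicle-treated controls.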

[11] = NCI Yeast Anticancer Drug Screen. Data for the bub3 strain (AID 167); details: S. cerevisiae bub3 mutant strain, stronger effect = higher value
In short: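 Steps: expose the mutant yeast strain to compound; grow alongside vehicle-treated cultures; measure growth; express inhibition against the vehicle cultures.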

[12] = NCI Yeast Anticancer Drug Screen. Data for the wt2 strain (AID 169);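 also: 0% = growth of vehicle-treated yeast cultures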; details: S. cerevisiae wt2 strain growth inhibition, stronger effect = higher value
In short: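 Steps: yeast strain treated with compound; growth recorded; inhibition calculated relative to cultures given vehicle alone.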

[13] = NCI Yeast Anticancer Drug Screen. Data for the mlh1 strain (AID 171);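 also: 0% = growth of vehicle-treated control cultures of the same strain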; details: S. cerevisiae mlh1 strain growth inhibition, stronger effect = higher value
In short: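 Yeast screen: mutant strain plus compound, growth scored against vehicle control wells.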

[14] = NCI Yeast Anticancer Drug Screen. Data for the sgs1 strain (AID 173);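 also: 0% = growth of vehicle-only control cultures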; details: S. cerevisiae sgs1 mutant, stronger effect = higher value
In short: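 Inhibition of yeast growth served as the measure. The mutant strain was treated with each compound, and growth was normalised to cultures receiving vehicle alone.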

[15] = at 5.0 µM (retest, dose inferred, filed as 0.5)
[16] = at 50.0 µM (retest, dose inferred, filed as 5.0)

Measured: growth inhibition

O=C(C[n+]1ccc2ccccc2c1)c1ccc2ccccc2c1
-10% (inactive) and 71.2% (active): [10]; at 50.0 µM
active: [1]; at 100.0 µM 99% | [2]; at 100.0 µM 97% | [3]; at 100.0 µM 74% | [4]; at 100.0 µM 98% | [5]; [16] 100% | [5]; at 100.0 µM 98% | [6]; [16] 99% | [6]; at 100.0 µM 98% | [7]; at 100.0 µM 97% | [8]; [16] 77% | [9]; at 100.0 µM 99% | [10]; [16] 81% | [11]; at 100.0 µM 98% | [12]; at 100.0 µM 97% | [13]; at 100.0 µM 97% | [14]; at 100.0 µM 97%
inactive: [1]; at 1.2 µM 10% | [1]; at 3.7 µM -1% | [1]; at 11.0 µM 7% | [1]; at 33.0 µM 20% | [2]; at 1.2 µM -6% | [2]; at 3.7 µM -17% | [2]; at 11.0 µM -24% | [2]; at 33.0 µM -22% | [3]; at 1.2 µM -19% | [3]; at 3.7 µM -42% | [3]; at 11.0 µM -35% | [3]; at 33.0 µM -20% | [4]; at 1.2 µM -18% | [4]; at 3.7 µM -7% | [4]; at 11.0 µM -32% | [4]; at 33.0 µM -13% | [5]; at 1.2 µM -20% | [5]; at 3.7 µM -26% | [5]; [15] 51% | [5]; at 11.0 µM -30% | [5]; at 33.0 µM -7% | [6]; at 1.2 µM -37% | [6]; at 3.7 µM -23% | [6]; [15] 64% | [6]; at 11.0 µM -77% | [6]; at 33.0 µM -41% | [6]; at 50.0 µM -5.2% and 39.1% | [7]; at 1.2 µM -45% | [7]; at 3.7 µM -44% | [7]; at 11.0 µM -36% | [7]; at 33.0 µM 11% | [8]; [15] -46% | [8]; at 50.0 µM -9.25% and 61.6% | [9]; at 1.2 µM 8% | [9]; at 3.7 µM -9% | [9]; at 11.0 µM 1% | [9]; at 33.0 µM 13% | [10]; [15] 19% | [11]; at 1.2 µM -19% | [11]; at 3.7 µM -12% | [11]; [15] -4% | [11]; at 11.0 µM -27% | [11]; at 33.0 µM -15% | [11]; [16] 51% | [12]; at 1.2 µM -37% | [12]; at 3.7 µM -25% | [12]; at 11.0 µM -53% | [12]; at 33.0 µM -18% | [13]; at 1.2 µM -15% | [13]; at 3.7 µM -30% | [13]; at 11.0 µM -36% | [13]; at 33.0 µM -22% | [14]; at 1.2 µM -30% | [14]; at 3.7 µM -34% | [14]; at 11.0 µM -34% | [14]; at 33.0 µM -26%
-32.4% (inactive) and 71.7% (active): [11]; at 50.0 µM
-28.4% (inactive) and 85.2% (active): [5]; at 50.0 µM

From PubChem BioAssay (NCI)
